Active and inactive are the calls of the source.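 The calls were made as follows, unless noted: active = inhibition above 50%; inactive = the rest.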

One experiment is described as follows: antimalarial activity against Dd2 strain (AID 2302;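 active = growth inhibition above 50% at the single 2 µM test dose, taken to imply half-maximal potency below 2 µM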;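 also: 0% = DMSO untreated growth and 100% = chloroquine plus artemisinin killed control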). The following applies: P. falciparum Dd2 in RBCs, LDH growth readout, 72 h; at 2 µM; active compounds read high.
Regarding `CC1(CCCCN2CCC(Oc3ccc(F)cc3F)CC2)C(=O)Nc2ccccc21` (stereo not given), the growth inhibition is 6% (inactive).
Turning to `c1cc(CNC2CCCC2)cc(-c2ccc(CNc3ccc4ncccc4c3)cc2)c1`, the growth inhibition is 24% (inactive).
As to `O=S(=O)(c1cc2ccccc2s1)N(CCC(O)(C(F)(F)F)C(F)(F)F)Cc1cccc(O)c1`, the growth inhibition is 99% (active).
On the same count and under the same terms, in the case of `CCC(C)CN1CCN(c2ccc(NC(=O)c3cccs3)cc2)CC1C` (stereo not given) it was 94% (active); in that of `COc1ccc(Nc2nccc(N3CCC(NC(=O)C(C)c4ccc(Cl)cc4)C3)n2)cc1` (stereo not given), 97% (active).
With `O=C(/C=C/c1ccc(Cl)c(Cl)c1)NCCCCN1CCC(c2c[nH]c3ccccc23)CC1`, the growth inhibition is 11% (inactive).
Same read-out and setting: to `N#Cc1cccc(NC(=O)Nc2ccc(-c3ccc(-c4nc5ccc(C(F)(F)F)cc5[nH]4)cc3)cc2)c1` belongs 100% (active).
For the compound `CCOc1ccc(-c2nonc2NC(=O)c2ccc(OC(C)C)cc2)cc1OCC`, the growth inhibition was 100% (active).
`COc1ccccc1NC(=O)OC(COc1ccc(N)cc1)CN1CC=C(c2ccccc2)CC1` (stereo not given): the growth inhibition was 81% (active).
As for `CCCCN1C(=O)C(c2ccccc2)(c2ccccc2)N=C1N`, the growth inhibition is 34% (inactive).
Turning to `O=C(Nc1ccc(OC2CCN(Cc3ccc(F)cc3)C2)c(Cl)c1)c1ccc(F)cc1` (stereo not given), the growth inhibition is 94% (active).
Same read-out and setting: to `COc1cccc(Nc2c(C(N)=O)cnc3ccc(-c4ccc(S(C)=O)cc4)cc23)c1` (stereo not given) belongs 100% (active); to `CN(Cc1ccccc1)C1CCCN(c2cc(NC(=O)c3cccs3)ccn2)C1` (stereo not given), 90% (active); to `C[C@H](Cc1ccc(S(=O)(=O)c2ccc(C[C@@H](C)NC[C@H](O)c3cccc(Cl)c3)cc2)cc1)NC[C@H](O)c1cccc(Cl)c1`, 98% (active).
`O=C(Nc1ccc(-c2ccccc2)s1)N[C@H]1CCN(Cc2ccc(OCCCN3CCCCC3)cc2)C1`: the growth inhibition was 40% (inactive).
As to `COc1cc(Nc2nc(N)c3cc(OC)c(OC)cc3n2)cc(OC)c1`, the growth inhibition was 102% (active).
For `O=c1cc(NCCCNCc2ccc(C(F)(F)F)s2)[nH]c2ccccc12`, the growth inhibition is 68% (active).
As for `Cc1cc(NC(=O)c2sc3ccccc3c2O)no1`, the growth inhibition is 25% (inactive).
The same measure, in the same setting: to `Nc1nccc2ccc(-c3ccsc3)cc12` belongs 89% (active).
The same measure, in the same setting: in the case of `COc1cc2nc(NCCC(C)C)n3nc(-c4ccccc4)nc3c2cc1OC` it was 97% (active); in that of `COc1ccc2nccc([C@@H](O)CN3CCC(NCc4cc5c(F)ccc(F)c5[nH]4)CC3)c2c1`, 67% (active).
On the same count and under the same terms, in the case of `CCCN(CC)CCOC(=O)c1ccccc1` it was 1% (inactive); in that of `C[C@H](Nc1nc(C(Oc2ccccc2)c2ccccc2)nc2[nH]ncc12)c1ccccc1` (stereo not given in full), 56% (active).
As for `Cc1ccc(O)cc1C[C@@H]1C(=O)CC[C@@]2(C)[C@H]1CC[C@]2(C)O`, the growth inhibition was -6% (inactive).
With `Cc1ccc2c(NN=Cc3ccc(Cl)cc3)cc(C)nc2c1`, the growth inhibition was 34% (inactive).
On the same count and under the same terms, to `COC(=O)c1cccc(CNCc2cccc(-c3ccc(-c4nc5ccccc5[nH]4)cc3)c2)c1` belongs 51% (active); to `COc1cc2nc(Nc3ccc(C)cc3)nc(Nc3ccc(C)cc3)c2cc1OC`, 100% (active).
Take `Cc1cc(NCc2ccccc2)nc2cc(O)ccc12`: the growth inhibition was 80% (active).
As to `Cn1cccc1C(=O)C(=O)Nc1cccc(-c2ccc(-c3nc4ccc(C(F)(F)F)cc4[nH]3)cc2)c1`, the growth inhibition is 27% (inactive).
Still for that read-out and setting: to `O=C(N[C@@H](Cc1ccccc1)[C@H](O)CNC1CCCCC1)c1cc(C2CCCC2)cc(N2CCCC2=O)c1` belongs 98% (active).
Still for that read-out and setting: in the case of `COc1ccc(C2=CCN(c3ccc(Cl)c(Cl)c3)C2=O)cc1OCCN1CCCCC1` it was 99% (active).
Still for that read-out and setting: to `CCCCCN1CCCC1CNS(=O)(=O)c1ccc(C(=O)Nc2ccc(C(F)(F)F)cc2)cc1` (stereo not given) belongs -3% (inactive).
For the compound `Cc1nc2ccccc2c(=O)n1N=Cc1ccccc1[N+](=O)[O-]`, the growth inhibition was 26% (inactive).
Same read-out and setting: to `Cc1cc(NN=Cc2ccccc2)c2cc(C(F)(F)F)ccc2n1` belongs 97% (active); to `Cc1cc(Cl)c(S(=O)(=O)NC2CCCC2)cc1OCC(=O)NC1CCCCC1`, 91% (active); to `O=C(Nc1ccc2c(c1)CCC2)c1cccc(N2CCN(c3ccncc3)CC2)c1`, 22% (inactive).
Still for that read-out and setting: in the case of `O=C(Nc1ccc(-c2cccc(-c3nc4ccc(C(F)(F)F)cc4[nH]3)c2)cc1)c1ccncc1` it was 23% (inactive); in that of `COc1ccc(-c2c(-c3ccc(OCc4ccccc4)cc3O)n[nH]c2C(F)(F)F)cc1`, 57% (active).
Turning to `CCCCCN1CCCN(Cc2cccc(NC(=O)c3ccc(Cl)c(Cl)c3)c2)CC1`, the growth inhibition is 28% (inactive).
On to `Cc1cccc(C)c1C1CCN(C2CCC(NC(=O)/C=C/c3ccccc3)CC2)CC1` (stereo not given), for which the growth inhibition was 45% (inactive).

The next experiment is described as follows: human hepatoma cell viability loss – ATP luminescence, cytotoxicity control for P. falciparum antimalarial project, primary screen (AID 2303).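 Also: 0% = DMSO wells and 100% = digitonin-killed cells.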 The conditions noted are these: HepG2 viability, 24-48 h, at 10 µM, active compounds read high.
Usually inhibition stands for the change of the read-out against control, counted positive when it falls. For `CC1(CCCCN2CCC(Oc3ccc(F)cc3F)CC2)C(=O)Nc2ccccc21` (stereo not given), the inhibition was 6% (inactive).
Turning to `c1cc(CNC2CCCC2)cc(-c2ccc(CNc3ccc4ncccc4c3)cc2)c1`, the inhibition is 32% (inactive).
The same measure, in the same setting: in the case of `O=S(=O)(c1cc2ccccc2s1)N(CCC(O)(C(F)(F)F)C(F)(F)F)Cc1cccc(O)c1` it was -1% (inactive); in that of `CCC(C)CN1CCN(c2ccc(NC(=O)c3cccs3)cc2)CC1C` (stereo not given), -3% (inactive).
Take `COc1ccc(Nc2nccc(N3CCC(NC(=O)C(C)c4ccc(Cl)cc4)C3)n2)cc1` (stereo not given): the inhibition was 35% (inactive).
As for `O=C(/C=C/c1ccc(Cl)c(Cl)c1)NCCCCN1CCC(c2c[nH]c3ccccc23)CC1`, the inhibition was 57% (active).
Same read-out and setting: to `N#Cc1cccc(NC(=O)Nc2ccc(-c3ccc(-c4nc5ccc(C(F)(F)F)cc5[nH]4)cc3)cc2)c1` belongs 51% (active).
`CCOc1ccc(-c2nonc2NC(=O)c2ccc(OC(C)C)cc2)cc1OCC`: the inhibition is 13% (inactive).
Same read-out and setting: in the case of `COc1ccccc1NC(=O)OC(COc1ccc(N)cc1)CN1CC=C(c2ccccc2)CC1` (stereo not given) it was 16% (inactive); in that of `CCCCN1C(=O)C(c2ccccc2)(c2ccccc2)N=C1N`, 19% (inactive); in that of `O=C(Nc1ccc(OC2CCN(Cc3ccc(F)cc3)C2)c(Cl)c1)c1ccc(F)cc1` (stereo not given), 10% (inactive).
`COc1cccc(Nc2c(C(N)=O)cnc3ccc(-c4ccc(S(C)=O)cc4)cc23)c1` (stereo not given): the inhibition was -3% (inactive).
Still for that read-out and setting: in the case of `CN(Cc1ccccc1)C1CCCN(c2cc(NC(=O)c3cccs3)ccn2)C1` (stereo not given) it was 2% (inactive); in that of `C[C@H](Cc1ccc(S(=O)(=O)c2ccc(C[C@@H](C)NC[C@H](O)c3cccc(Cl)c3)cc2)cc1)NC[C@H](O)c1cccc(Cl)c1`, 100% (active); in that of `O=C(Nc1ccc(-c2ccccc2)s1)N[C@H]1CCN(Cc2ccc(OCCCN3CCCCC3)cc2)C1`, 5% (inactive).
On the same count and under the same terms, in the case of `COc1cc(Nc2nc(N)c3cc(OC)c(OC)cc3n2)cc(OC)c1` it was 7% (inactive).
`O=c1cc(NCCCNCc2ccc(C(F)(F)F)s2)[nH]c2ccccc12`: the inhibition was -11% (inactive).
On the same count and under the same terms, in the case of `Cc1cc(NC(=O)c2sc3ccccc3c2O)no1` it was 6% (inactive); in that of `Nc1nccc2ccc(-c3ccsc3)cc12`, 38% (inactive); in that of `COc1cc2nc(NCCC(C)C)n3nc(-c4ccccc4)nc3c2cc1OC`, -7% (inactive).
On the same count and under the same terms, to `COc1ccc2nccc([C@@H](O)CN3CCC(NCc4cc5c(F)ccc(F)c5[nH]4)CC3)c2c1` belongs 29% (inactive); to `CCCN(CC)CCOC(=O)c1ccccc1`, 2% (inactive); to `C[C@H](Nc1nc(C(Oc2ccccc2)c2ccccc2)nc2[nH]ncc12)c1ccccc1` (stereo not given in full), 15% (inactive).
On the same count and under the same terms, to `Cc1ccc(O)cc1C[C@@H]1C(=O)CC[C@@]2(C)[C@H]1CC[C@]2(C)O` belongs 4% (inactive).
As for `Cc1ccc2c(NN=Cc3ccc(Cl)cc3)cc(C)nc2c1`, the inhibition was -1% (inactive).
Same read-out and setting: to `COC(=O)c1cccc(CNCc2cccc(-c3ccc(-c4nc5ccccc5[nH]4)cc3)c2)c1` belongs -3% (inactive); to `COc1cc2nc(Nc3ccc(C)cc3)nc(Nc3ccc(C)cc3)c2cc1OC`, 99% (active).
The same measure, in the same setting: to `Cc1cc(NCc2ccccc2)nc2cc(O)ccc12` belongs -7% (inactive); to `Cn1cccc1C(=O)C(=O)Nc1cccc(-c2ccc(-c3nc4ccc(C(F)(F)F)cc4[nH]3)cc2)c1`, 62% (active); to `O=C(N[C@@H](Cc1ccccc1)[C@H](O)CNC1CCCCC1)c1cc(C2CCCC2)cc(N2CCCC2=O)c1`, 17% (inactive).
Same read-out and setting: in the case of `COc1ccc(C2=CCN(c3ccc(Cl)c(Cl)c3)C2=O)cc1OCCN1CCCCC1` it was 19% (inactive); in that of `CCCCCN1CCCC1CNS(=O)(=O)c1ccc(C(=O)Nc2ccc(C(F)(F)F)cc2)cc1` (stereo not given), 19% (inactive); in that of `Cc1nc2ccccc2c(=O)n1N=Cc1ccccc1[N+](=O)[O-]`, -8% (inactive).
Take `Cc1cc(NN=Cc2ccccc2)c2cc(C(F)(F)F)ccc2n1`: the inhibition was 30% (inactive).
The same measure, in the same setting: in the case of `Cc1cc(Cl)c(S(=O)(=O)NC2CCCC2)cc1OCC(=O)NC1CCCCC1` it was 19% (inactive); in that of `O=C(Nc1ccc2c(c1)CCC2)c1cccc(N2CCN(c3ccncc3)CC2)c1`, 35% (inactive).
Consider `O=C(Nc1ccc(-c2cccc(-c3nc4ccc(C(F)(F)F)cc4[nH]3)c2)cc1)c1ccncc1`, for which the inhibition is 63% (active).
Same read-out and setting: in the case of `COc1ccc(-c2c(-c3ccc(OCc4ccccc4)cc3O)n[nH]c2C(F)(F)F)cc1` it was 49% (inactive).
Take `CCCCCN1CCCN(Cc2cccc(NC(=O)c3ccc(Cl)c(Cl)c3)c2)CC1`: the inhibition is 30% (inactive).
For `Cc1cccc(C)c1C1CCN(C2CCC(NC(=O)/C=C/c3ccccc3)CC2)CC1` (stereo not given), the inhibition was 42% (inactive).

Source of the values: PubChem BioAssay.
